We go through eleven molecules from ChEMBL document CHEMBL4513149, “CO-ADD screening of MMV (CH) - MMV compounds” (2021).

The subject of one experiment is Staphylococcus aureus. The following applies: Concentration 20 uM; ASSAY_TEST Inhibition of Bacterial Growth; detection method Absorption (OD600); MEDIA CAMHB; plate type 384well; NBS; CORNING #3640; time 18 hr.
For the next experiment, the system named is Escherichia coli. The following applies: Concentration 20 uM; ASSAY_TEST Inhibition of Bacterial Growth; detection method Absorption (OD600); MEDIA CAMHB; plate type 384well; NBS; CORNING #3640; time 18 hr.

Molecules are shown by their SMILES. Entries with a potency or affinity are not part of this list.

With `Cc1cc(C(=O)Nc2ccc(-c3ccccc3)cc2)no1`, the results for the Inhibition with Staphylococcus aureus and in the experiment on Escherichia coli were 16.2% and 12.13%, respectively.

`COc1ccc(-c2cnc3cnc(-c4cccc(OC(C)C)c4)cn23)cc1`: the Inhibition in the experiment on Staphylococcus aureus was determined as 6.79%; in the experiment on Escherichia coli it was 4.77%.

For `c1ccc(-c2cc(N3CCCCC3)c3ccccc3n2)nc1`, the Inhibition in the experiment on Staphylococcus aureus worked out at 9.48%; with Escherichia coli it was 7.94%.

`Cc1ccc(Oc2ccc(NC(=O)CNc3ccccc3N3CCCC3=O)cc2)cc1`: the Inhibition is on record as 5.88% with Staphylococcus aureus and 6.72% with Escherichia coli.

As to `CC(C)(C)c1cnc(NC(=O)c2ccccc2O)s1`, the Inhibition in the experiment on Staphylococcus aureus is reported as 23.8%; with Escherichia coli, 4.86%.

For `COc1cccc(NC(=O)c2c(NC(=O)c3cccnc3)sc3c2CCC3)c1`, the Inhibition in the experiment with Staphylococcus aureus worked out at 17.01%; with Escherichia coli, 4.69%.

As to `CNC(=O)c1nn(C)c2c1C(C)(C)Cc1cnc(Nc3ccc(N4CCN(C)CC4)cc3)nc1-2` [MILCICLIB], the Inhibition in the experiment with Staphylococcus aureus worked out at 15.75%; in the experiment with Escherichia coli it was 10.4%.

On to `CNC(=O)C1Cc2ccccc2N1C(=O)Cc1ccc(F)cc1` (configuration not stated), for which the figures for the Inhibition in the experiment with Staphylococcus aureus and in the experiment with Escherichia coli were 16.81% and 5.31%, respectively.

Take `O=C(Nc1cccc(-c2ccc(NCCCN3CCCC3)nc2)c1)c1ccccc1`: the Inhibition with Staphylococcus aureus was 10.81%; in the experiment on Escherichia coli, 7.66%.

In the case of `Cc1cccc(Cn2ccc(NC(=O)c3ccc4c(c3)OCO4)n2)c1`, the values for the Inhibition in the experiment with Staphylococcus aureus and in the experiment on Escherichia coli were 18.14% and 6.79%, respectively.

As for `Cc1ccc(S(=O)(=O)N2CCN(C(=O)c3cc(-c4ccccc4)n[nH]3)CC2)cc1`, the Inhibition with Staphylococcus aureus was found to be 1.4%; in the experiment on Escherichia coli, 11.29%.

One may read the Inhibition as the change of the read-out against control, counted positive when it falls. A lower Inhibition goes with a response near the control.
